Screening data (PubChem)
BRCT inh green = inhibitors of human BRCA1 BRCT-phosphoprotein interaction (green fluorophore). P38398. BRCA1 BRCT-phosphopeptide binding, green fluorescence polarization. Potency, µM (titrated, usually from 76.9 µM), for inactives: at the top dose activity change, negative = inhibition, most hits filed as inhibitors. actives 0.05% (n = 75,000);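 note: potency is the fitted concentration of half-maximal effect; plate controls were peptide without protein for full effect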
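Fluorescence polarization: His-tagged BRCT (~35 kDa BRCA1 C-terminus, 250 nM) bound to 100 nM fluorescein-labeled phosphorylated 10-aa BACH1 peptide, pH 7.3 phosphate buffer with DTT and Tween 20. Compounds incubated 12 min at room temperature; inhibition read as lowered polarization.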
TsaE inh = YjeE (TsaE) inhibition, E. coli. P0AF67. purified YjeE enzyme, qHTS inhibition assay. Potency, µM. actives 0.05% (n = 71,000)
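Purified YjeE (10 uM) with BODIPY Texas Red-labeled ADP probe (2 uM); compounds pin-transferred, 15 min at room temperature. Binding inhibition read as decreased fluorescence polarization; ADP titration as control.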
DNA Pol III inh = inhibitors of bacterial DNA polymerase III holoenzyme; reconstituted DNA polymerase III holoenzyme replication, biochemical; Potency, µM (series often up to 57.1 µM), for inactives: at the highest dose activity change, negative = inhibition; actives 0.25% (n = 71,000); note: potency is the fitted concentration of half-maximal effect; % is set by controls: 0 for no effect and ±100 for the full control effect
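Reconstituted *E. coli* holoenzyme (0.35 nM Pol III, 1 nM beta, 154 nM SSB, 2 nM primase) was preincubated with compound for 15 min at RT. Synthesis on 1.4 nM ssM13Gori ran 35 min, then was stopped with PicoGreen/EDTA and read as dsDNA fluorescence.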
ERK AVP inh = vasopressin-driven ERK pathway inhibition; HEK293-V1b, vasopressin-stimulated pERK AlphaScreen; Potency, µM (highest dose often 57.5 µM), inactives show top-dose activity, negative = inhibition, hits mostly inhibitors; actives 0.99% (n = 72,000); note: potency is the fitted concentration of half-maximal effect; % is set by controls: 0 for no effect and ±100 for the full control effect; nearly all actives have a fitted effect of over 55% in size
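HEK293 cells stably expressing V1b receptor, seeded overnight in 1% FBS, were treated with compounds for 30 min at 37C, then stimulated 5 min with 25 nM vasopressin; phospho-ERK read by AlphaScreen SureFire after lysis.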
USP2a inh = inhibitors of human ubiquitin-specific protease USP2a; O75604; USP2a enzymatic assay, qHTS inhibition; Potency, µM (titrated, usually from 38.3 µM), for the others: at the highest dose activity change, negative = inhibition, most hits filed as inhibitors; actives 0.1% (n = 60,000); note: potency is the fitted concentration of half-maximal effect; nearly all actives have a fitted effect of over 60% in size
Target sequence (O75604 whole entry, looked up): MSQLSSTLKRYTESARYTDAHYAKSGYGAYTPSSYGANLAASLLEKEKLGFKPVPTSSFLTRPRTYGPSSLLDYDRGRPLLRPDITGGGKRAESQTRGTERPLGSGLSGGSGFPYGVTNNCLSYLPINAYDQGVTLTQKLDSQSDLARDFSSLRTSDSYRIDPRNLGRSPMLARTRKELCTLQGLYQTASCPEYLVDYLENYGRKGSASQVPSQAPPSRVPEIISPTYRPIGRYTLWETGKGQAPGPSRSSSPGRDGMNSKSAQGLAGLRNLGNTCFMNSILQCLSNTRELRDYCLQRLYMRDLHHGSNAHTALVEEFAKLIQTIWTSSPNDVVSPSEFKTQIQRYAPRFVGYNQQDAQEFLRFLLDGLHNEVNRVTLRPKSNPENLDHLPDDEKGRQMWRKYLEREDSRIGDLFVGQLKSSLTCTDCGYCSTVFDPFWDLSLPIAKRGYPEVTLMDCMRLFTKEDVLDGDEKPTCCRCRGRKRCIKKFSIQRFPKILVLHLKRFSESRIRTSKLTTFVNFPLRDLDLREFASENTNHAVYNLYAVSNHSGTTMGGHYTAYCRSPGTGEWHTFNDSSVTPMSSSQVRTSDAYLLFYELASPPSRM
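USP2 core (20nM final) preincubated 30 min RT with compound, then Ub-PLA2 20nM and NBD C6-HPC 20uM final added; buffer 20mM Tris-HCl pH 8.0, 2mM CaCl2. Fluorescence Ex 460/Em 535 read at 0 and 2.5 h; normalized to NEM.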
BRCT PPI red = disrupts BRCA1 BRCT binding to phosphoprotein, red fluorophore readout. BRCT-phosphopeptide binding, red fluorescence polarization. Potency, µM (highest dose often 76.9 µM), for the others: at the top dose activity change, negative = inhibition, usual class: inhibitors. actives 0.03% (n = 75,000). AID 892; note: % is set by controls: 0 for no effect and ±100 for the full control effect
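Rhodamine-labelled pBACH1 10-mer (100 nM) bound to BRCT domain (100 nM) at pH 7.3; compounds incubated 12 min room temperature, polarization read. Free peptide defines full inhibition; unlabelled decapeptide titrated as control.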
An asterisk follows results filed as active; [ ] = dose if it differs, or a comment. The list is not random: actives were taken first. Their share in the collection is about 1.3%. Calls come from the whole dose curve; as a rule, active = well fitted curve in the direction sought with a large enough effect; inconclusive = small, poorly fitted or top-dose-only effect, or another doubt; inactive = no such curve, though single readings can be large; an effect the other way counts as inactive or inconclusive.

For Cc1cccc(NC(=O)Nc2cccc(C#N)c2)n1 the results were BRCT inh green -1%, TsaE inh inactive, DNA Pol III inh -2%, ERK AVP inh -18% and BRCT PPI red 1%.
Screening O=C(Nc1nc(-c2ccc(Cl)s2)cs1)c1cccs1 returned BRCT inh green 11%, TsaE inh inactive, DNA Pol III inh -2%, ERK AVP inh 10µM*, USP2a inh 22% and BRCT PPI red 0%.
Screening O=S(=O)(NCc1ccccn1)c1cccc2cccnc12 returned BRCT inh green 0%, TsaE inh inactive, DNA Pol III inh -8% and BRCT PPI red 0%.
COc1ccc(CNc2nc(-c3ccccc3OC)nc3ccccc23)c(OC)c1 was read as BRCT inh green 1%, TsaE inh inactive, DNA Pol III inh -11%, ERK AVP inh -14%, USP2a inh 28% and BRCT PPI red -1%.
For CCCc1ccc(Oc2cn[nH]c2-c2ccc(O)cc2O)cc1 the results were BRCT inh green -9%, TsaE inh inactive, DNA Pol III inh -10%[11.4 µM], ERK AVP inh inconclusive, USP2a inh 4µM* and BRCT PPI red -2%.
For COc1cc(/C=C\C(=O)N2CCCCC2=O)cc(OC)c1OC the results were TsaE inh inactive and DNA Pol III inh -3%.
`CCCCN1C(=O)/C(=C2\SC(N3CCCCC3)=NC2=O)c2ccccc21` gave BRCT inh green -3%, TsaE inh inactive, DNA Pol III inh -6%, ERK AVP inh 25µM*, USP2a inh 7% and BRCT PPI red -2%.
For Cc1ccc(S(=O)(=O)/C=C\C#N)cc1 the results were BRCT inh green 0%, TsaE inh inactive, DNA Pol III inh -13%, ERK AVP inh 20µM* and BRCT PPI red 0%.
Cc1nnc(SCCC(=O)Nc2nc(-c3ccccc3)ns2)s1 was read as BRCT inh green 15%, TsaE inh inactive, DNA Pol III inh -1%, ERK AVP inh 32µM*, USP2a inh 37% and BRCT PPI red -1%.
Screening COc1cccc2c1NC(C(=O)O)C1CC=CC21 (centres undefined) returned BRCT inh green -27%, TsaE inh inconclusive, DNA Pol III inh 25µM*, ERK AVP inh -11%, USP2a inh -27% and BRCT PPI red -24%.
Screening CN(C)CCCO[C@H]1[C@H]([C@H](O)CO)O[C@H]2OC(C)(C)O[C@@H]21 returned BRCT inh green 3%, TsaE inh inactive, DNA Pol III inh 0%, ERK AVP inh -5%, USP2a inh -4% and BRCT PPI red -2%.
`N[C@@H](C(=O)O)[C@H](O)C(=O)O` gave TsaE inh inactive and DNA Pol III inh -6%.
`Cc1ccnc(Nc2nc(-c3c(C)nc4sccn34)cs2)c1` gave BRCT inh green -1%, TsaE inh inactive, DNA Pol III inh -2%, ERK AVP inh 25µM*, USP2a inh 20% and BRCT PPI red 0%.
Cc1nn(-c2ccc(S(=O)(=O)O)cc2)c(O)c1N=Nc1ccc(-c2ccc(N=Nc3ccc4c(S(=O)(=O)O)cc(S(=O)(=O)O)c(N)c4c3O)c(O)c2)cc1O.[Cu].[Cu] was read as BRCT inh green 6.3µM*, TsaE inh inconclusive, DNA Pol III inh 1.3µM*, ERK AVP inh -25%[11.5 µM] and BRCT PPI red 2.5µM*.
`COc1cccc(-c2nc(NCc3cccs3)c3ccccc3n2)c1` gave BRCT inh green -2%, TsaE inh inactive, DNA Pol III inh 12%, ERK AVP inh 32µM*, USP2a inh inconclusive and BRCT PPI red 0%.
`N#C[C@@H](Cc1ccc(O)c(O)c1)C(=O)N1CCc2ccccc21` gave BRCT inh green -4%, TsaE inh inactive, DNA Pol III inh -13%, ERK AVP inh inconclusive, USP2a inh 0% and BRCT PPI red 1%.
Screening COc1cc(N)c(Cl)cc1C(=O)N[C@H]1CCN(CCCOc2ccc(F)cc2)C[C@@H]1OC returned BRCT inh green -6%, TsaE inh inactive, DNA Pol III inh -6%, ERK AVP inh 32µM* and BRCT PPI red 0%.
Screening CCN(CC)CCCC(C)NC(=O)c1ccc(Cc2nc3ccccc3[nH]2)cc1 (centres undefined) returned BRCT inh green 0% and BRCT PPI red -1%.
`O=c1c(-c2ccc(Cl)cc2)nc2cnc(N3CCNCC3)nc2n1Cc1cccs1` gave BRCT inh green 19%, TsaE inh inactive, DNA Pol III inh 25µM*, ERK AVP inh inconclusive, USP2a inh 77% and BRCT PPI red 11%.
For CCOC(=O)c1ccc(-n2c(N)c(C(=O)NCc3ccco3)sc2=S)cc1 the results were BRCT inh green 2%, TsaE inh inactive, DNA Pol III inh -1%, ERK AVP inh 20µM*, USP2a inh 31% and BRCT PPI red -1%.
`O=C1OC(=O)[C@@H]2[C@@H]1[C@@H]1CC[C@H]2O1` gave BRCT inh green -3%, TsaE inh inactive, DNA Pol III inh -6%, ERK AVP inh -14%, USP2a inh -1% and BRCT PPI red -1%.
`CN(C)C=Nc1ncc2c([nH]c3ccccc32)c1C#N` gave BRCT inh green -3%, TsaE inh inactive, DNA Pol III inh -6%, ERK AVP inh 25µM*, USP2a inh -5% and BRCT PPI red 1%.
`N#CC(C#N)=c1ccc2c(c1)NC1(CCCCC1)N=2` gave BRCT inh green 1%, TsaE inh inactive, DNA Pol III inh -3%, ERK AVP inh 16µM*, USP2a inh 12% and BRCT PPI red 1%.
Screening C[C@@H]1c2cccc(O)c2C(O)=C2C(=O)[C@@]3(O)C(O)=C(C(N)=O)C(=O)[C@@H](N(C)C)[C@@H]3[C@@H](O)[C@@H]21 returned BRCT inh green -1%[34.4 µM], TsaE inh inactive, DNA Pol III inh -7%[25.6 µM], ERK AVP inh 13%[25.7 µM], USP2a inh 16µM* and BRCT PPI red -1%[34.4 µM].
`CC(=O)[C@@H]1CC[C@@H]2[C@@H]3CC=C4C[C@H](OS(=O)(=O)O)CC[C@@]4(C)[C@H]3CC[C@]21C` gave BRCT inh green -24%, TsaE inh inactive, DNA Pol III inh -5%, ERK AVP inh -8%, USP2a inh 20% and BRCT PPI red -2%.
CC(=O)c1cccc(NC(=O)Nc2ccc3c(c2)N(C)C(=O)CS3)c1 was read as BRCT inh green 4%, TsaE inh inactive, DNA Pol III inh 0%, ERK AVP inh 10µM*, USP2a inh 44% and BRCT PPI red 0%.
CN1CCN(c2ccc3nc(-c4ccc5nc(-c6ccc(O)cc6)[nH]c5c4)[nH]c3c2)CC1 was read as BRCT inh green 1%[15.4 µM], TsaE inh inactive, DNA Pol III inh 2µM*, ERK AVP inh 1%[11.5 µM] and BRCT PPI red -2%[15.4 µM].
